Here are results for eight compounds from PubChem BioAssay.

The source made the active and inactive calls.

Assay [1] can be described thus: optical density shifts of acrAB sulA E. coli – strain DRC41, OD650, 48 h, E. coli filamentation inducer project, primary screen (AID 1152).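 Also: E. coli MC1000 strain DRC41 lacking acrAB efflux pump and sulA.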 The settings on record: higher = more signal, called active from +8 up or from −8 down.
A short description of assay [2]: probe aLefty1 binding on compound microarray – biochemical, small-molecule microarray, 635/667 nm fluorescence, primary screen (AID 1153).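 Also: score merges spot fluorescence with signal-to-noise ratio from the scanned slide images.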 The settings on record: higher = more signal.
A short description of assay [3]: plasmodial surface anion channel blockers, osmotic lysis – cell-based, P. falciparum Indochina, OD700, 1 h, primary screen (AID 1154). The settings on record: P. falciparum Indochina infected RBC osmotic lysis, higher = more signal, called active from +8 up or from −8 down.
Assay [4] in a line: plasmodial surface anion channel blockers, osmotic lysis – cell-based, P. falciparum Indochina, OD700, 2 h, primary screen (AID 1155).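 Also: lysis reports solute entry through the parasite surface anion channel PSAC.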 The settings on record: P. falciparum Indochina infected erythrocytes, higher = more signal, called active from +8 up or from −8 down.
A short description of assay [5]: changes in parasitized red cell lysis, either direction – P. falciparum Indochina, OD700, 3 h, PSAC antagonist project, primary screen (AID 1156). The settings on record: P. falciparum-infected erythrocytes, osmotic lysis, higher = more signal, called active from +8 up or from −8 down.
Assay [6] in a line: plasmodial surface anion channel blockers, osmotic lysis – cell-based, P. falciparum Indochina, OD700, 18 h, primary screen (AID 1157). The settings on record: P. falciparum Indochina infected erythrocytes, osmotic lysis OD700, 18 h; higher = more signal, called active from +8 up or from −8 down.
The nature of assay [7]: S6 kinase pathway phospho-S6 level changes – cell-based, A549, cytoblot, luminescence, serum-stimulated, primary screen (AID 1158).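 Also: serum-stimulated A549 lung adenocarcinoma cells; signal is phosphorylated S6 detected by cytoblot immunostaining with HRP secondary.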 The settings on record: 5 h, higher = more signal.
Assay [8] deals with NADPH oxidase 2 (Homo sapiens) (UniProt P04839). Nature of the assay: compounds shifting NOX2 Amplex Red fluorescence – cell-based, HEK293-NOX2, PMA-stimulated, NOX inhibitor project, primary screen (AID 1159). Also: test concentration not given here. The settings on record: 45 min, higher = more signal, called active from +8 up or from −8 down.
The target in assay [9] is NADPH oxidase 4 (Homo sapiens) (UniProt Q9NPH5). Nature of the assay: compounds shifting NOX4 Amplex Red fluorescence – cell-based, HEK293-NOX4, tetracycline-induced, NOX inhibitor project, primary screen (AID 1160). The settings on record: HEK293-NOX4, Amplex Red H2O2 fluorescence, 45 min; higher = more signal, called active from +8 up or from −8 down.
Assay [10] concerns the target NADPH oxidase 5 (Homo sapiens) (UniProt Q96PH1). The experiment in a line: compounds shifting NOX5 Amplex Red fluorescence – cell-based, HEK293-NOX5, NOX inhibitor project, primary screen (AID 1161). The settings on record: HEK293-NOX5, ionomycin, 45 min, higher = more signal.
Assay [11] in a line: compound effects on lung adenocarcinoma cell viability – A549, calcein-AM fluorescence, 48 h, basal, profiling panel (AID 1162). Also: test concentration not given here. The settings on record: higher = more signal.
Assay [12] can be described thus: compound effects on differentiated 3T3-L1 adipocyte viability – cell-based, 3T3-L1 adipocytes, calcein-AM fluorescence, 48 h, basal, profiling panel (AID 1163). Also: test concentration not given here. The settings on record: 3T3-L1 adipocytes viability, higher = more signal.
Assay [13] is described as follows: compound effects on hepatocellular carcinoma cell viability – HepG2, calcein-AM fluorescence, 48 h, basal, profiling panel (AID 1164). Also: test concentration not given here. The settings on record: higher = more signal.
Assay [14] in a line: compound effects on multiple myeloma cell viability – MM1S, calcein-AM fluorescence, 48 h, basal, profiling panel (AID 1165).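 Also: viability of MM1S multiple myeloma cells under basal unstimulated conditions; test concentration not given here.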 The settings on record: higher = more signal.
A short description of assay [15]: calcein-AM signal in unstimulated myeloma cells – cell-based, calcein-AM fluorescence, 48 h, PK04 Diversity Set, profiling panel (AID 1166).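 Also: cells grown under basal conditions without added stimulus; test concentration not given here.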 The settings on record: RPMI8226 myeloma viability, higher = more signal.
The nature of assay [16]: JC-1 mitochondrial signal, unstimulated HepG2 cells – cell-based, JC-1 fluorescence, 24 h, 100 nL compound, profiling panel (AID 1167). Also: test concentration not given here. The settings on record: HepG2 mitochondrial potential, higher = more signal.
Assay [17] can be described thus: JC-1 mitochondrial signal, unstimulated adipocytes – cell-based, JC-1 fluorescence, 3T3-L1 adipocytes, 24 h, 100 nL compound, profiling panel (AID 1168). Also: test concentration not given here. The settings on record: JC-1 mitochondrial fluorescence, higher = more signal, called active from +8 up or from −8 down.
Assay [18] in a line: JC-1 mitochondrial signal, unstimulated myeloma cells – cell-based, JC-1 fluorescence, RPMI8226, 24 h, 100 nL compound, profiling panel (AID 1169). Also: test concentration not given here. The settings on record: JC-1 mitochondrial potential fluorescence, higher = more signal.
A short description of assay [19]: JC-1 mitochondrial signal, unstimulated MM1S myeloma – cell-based, JC-1 fluorescence, 24 h, 100 nL compound, profiling panel (AID 1170). Also: test concentration not given here. The settings on record: MM1S mitochondrial potential, higher = more signal.
Assay [20] in a line: resazurin metabolic signal in A549 cells – cell-based, resazurin fluorescence, 24 h, PK04 Diversity Set, profiling panel (AID 1171). Also: test concentration not given here. The settings on record: A549 viability, higher = more signal, called active from +8 up or from −8 down.

Chain of NADPH oxidase 2 (Homo sapiens) (P04839 whole entry, looked up): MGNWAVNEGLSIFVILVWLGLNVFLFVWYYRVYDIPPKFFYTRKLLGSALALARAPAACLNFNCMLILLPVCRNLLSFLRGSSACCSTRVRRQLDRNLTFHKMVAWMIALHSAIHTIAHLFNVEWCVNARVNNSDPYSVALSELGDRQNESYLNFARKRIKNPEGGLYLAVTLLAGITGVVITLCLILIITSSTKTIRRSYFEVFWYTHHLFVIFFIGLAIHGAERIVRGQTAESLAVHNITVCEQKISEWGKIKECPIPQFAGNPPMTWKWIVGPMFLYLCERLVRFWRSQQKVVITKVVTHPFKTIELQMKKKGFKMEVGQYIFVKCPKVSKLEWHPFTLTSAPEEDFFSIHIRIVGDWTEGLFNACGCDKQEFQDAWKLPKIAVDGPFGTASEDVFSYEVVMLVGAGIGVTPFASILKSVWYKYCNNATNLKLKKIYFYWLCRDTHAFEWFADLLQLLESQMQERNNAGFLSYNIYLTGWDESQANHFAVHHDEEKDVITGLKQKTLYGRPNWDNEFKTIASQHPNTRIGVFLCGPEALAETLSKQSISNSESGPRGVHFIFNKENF
Chain of NADPH oxidase 5 (Homo sapiens) (Q96PH1 whole entry, looked up): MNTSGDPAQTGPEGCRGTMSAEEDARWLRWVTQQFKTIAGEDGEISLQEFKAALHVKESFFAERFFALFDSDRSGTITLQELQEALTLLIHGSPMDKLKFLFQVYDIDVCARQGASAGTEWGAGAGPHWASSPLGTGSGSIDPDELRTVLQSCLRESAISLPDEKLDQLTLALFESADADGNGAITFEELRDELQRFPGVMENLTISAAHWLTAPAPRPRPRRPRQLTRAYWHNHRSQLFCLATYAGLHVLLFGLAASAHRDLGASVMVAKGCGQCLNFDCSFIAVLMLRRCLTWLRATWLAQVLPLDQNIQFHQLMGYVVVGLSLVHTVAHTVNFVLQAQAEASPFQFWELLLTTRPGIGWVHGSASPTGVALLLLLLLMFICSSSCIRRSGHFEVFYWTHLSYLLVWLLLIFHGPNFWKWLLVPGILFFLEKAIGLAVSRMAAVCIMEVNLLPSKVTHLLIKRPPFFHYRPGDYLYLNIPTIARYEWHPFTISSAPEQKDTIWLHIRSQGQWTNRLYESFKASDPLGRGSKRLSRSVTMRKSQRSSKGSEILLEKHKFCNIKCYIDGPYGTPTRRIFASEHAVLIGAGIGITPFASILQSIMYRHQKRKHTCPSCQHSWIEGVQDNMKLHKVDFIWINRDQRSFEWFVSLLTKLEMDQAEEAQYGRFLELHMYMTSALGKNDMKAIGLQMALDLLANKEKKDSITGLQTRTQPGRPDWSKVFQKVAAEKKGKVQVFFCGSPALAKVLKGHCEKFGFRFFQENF
Chain of NADPH oxidase 4 (Homo sapiens) (Q9NPH5 whole entry, looked up): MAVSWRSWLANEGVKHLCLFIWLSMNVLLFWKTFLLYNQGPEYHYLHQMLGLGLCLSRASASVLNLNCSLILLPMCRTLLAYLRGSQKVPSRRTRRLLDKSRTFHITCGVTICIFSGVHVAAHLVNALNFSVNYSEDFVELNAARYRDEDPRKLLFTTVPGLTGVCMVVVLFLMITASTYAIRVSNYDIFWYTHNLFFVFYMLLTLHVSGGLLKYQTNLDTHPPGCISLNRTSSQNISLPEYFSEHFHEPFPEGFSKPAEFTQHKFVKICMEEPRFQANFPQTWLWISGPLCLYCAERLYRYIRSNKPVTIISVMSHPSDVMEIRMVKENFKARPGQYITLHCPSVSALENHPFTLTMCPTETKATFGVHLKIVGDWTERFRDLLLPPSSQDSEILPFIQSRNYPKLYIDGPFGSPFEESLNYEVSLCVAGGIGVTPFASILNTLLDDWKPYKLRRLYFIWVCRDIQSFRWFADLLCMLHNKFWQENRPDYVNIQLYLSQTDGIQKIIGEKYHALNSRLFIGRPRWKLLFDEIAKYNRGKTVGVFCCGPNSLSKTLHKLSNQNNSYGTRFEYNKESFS

With `C=C(/C(=C/C[C@@H](OC(=O)c1ccncc1)c1cccc(OCCO)c1)c1cnc2ccccc2c1)C(C)C`, the z-score in [1] was 0.172 (inactive); in assay [3] it was 13.7 (active); in assay [4], 1.86 (inactive); in assay [5] it was 1.32 (inactive); in [6], 0.897 (inactive); in assay [7], 0.199. In addition, the z-score in assay [8] was -1.34 (inactive); in assay [9] it was -0.507 (inactive); in assay [10], -0.782; in [11] it was 0.509; in assay [12], 1.55; in assay [13], 0.0856. Moreover, the z-score in assay [14] is -2.52; in [15], -0.467; in assay [16], 1.42; in assay [17], -0.45 (inactive); in assay [18], -0.533; in assay [19], 0.817. In addition, the z-score in assay [20] is 0.128 (inactive). In assay [2], this compound gave a composite z-score of 0.13.

Take `COc1ccc(CCNC(=O)[C@@]2(Cc3ccccc3I)c3ccccc3C(=O)N(Cc3ccccc3Cl)[C@H]2c2ccc(CO)cc2)cc1`: the z-score in assay [1] was -1.2 (inactive); in assay [3] it was 4.53 (inactive); in assay [4] it was 1.52 (inactive); in [5] it was 1.55 (inactive); in [6] it was 0.473 (inactive); in [7], 0.0403. Also, the z-score in [8] was 0.898 (inactive); in assay [9], 0.183 (inactive); in assay [10], 1.39; in [11], -0.613; in assay [12], -0.073; in assay [13] it was -0.63. The z-score in assay [14] was -3.36; in [15], -1.92; in assay [16] it was 0.962; in assay [17], 0.119 (inactive); in [18], -0.0808; in [19], -0.413. Besides, the z-score in assay [20] was 0.109 (inactive). This compound also displayed a composite z-score in [2] of 0.893.

`CCOC(=O)C1=CCC(c2ccccc2)N(S(=O)(=O)c2ccc([N+](=O)[O-])cc2)C1` (stereo not given): the z-score was -0.72 (inactive) in [1]; 2.62 (inactive) in assay [3]; 0.987 (inactive) in [4]; 1.4 (inactive) in assay [5]; 0.46 (inactive) in assay [6]; -0.412 in assay [7]. The z-score is 0.528 (inactive) in [8]; -0.114 (inactive) in assay [9]; -0.023 in assay [10]; -0.482 in [11]; -1.19 in [12]; -1.07 in assay [13]. Also, the z-score in [14] was -0.259; in assay [15], 0.0811; in assay [16], -1.73; in assay [17] it was -0.483 (inactive); in assay [18] it was 0.602; in assay [19], -1.37. Besides, the z-score in assay [20] is 0.217 (inactive). This compound gave a composite z-score in assay [2] of 0.0451.

For `CN1C(=O)C2C(C1=O)C1C=C(CCCO)C2C(c2cccs2)N1Cc1cc2c(cc1Br)OCO2` (stereo not given), the z-score was -0.139 (inactive) in [1]; 25.1 (active) in assay [3]; 15.9 (active) in assay [4]; 0.0521 (inactive) in assay [5]; 1.58 (inactive) in assay [6]; 0.791 in [7]. The z-score in assay [8] was 0.196 (inactive); in assay [9] it was 0.0713 (inactive); in [10], 0.741; in assay [11], 0.952; in assay [12] it was 0.225; in assay [13], 0.557. Further, the z-score in [14] is -0.635; in [15] it was -1.44; in assay [16], -0.129; in assay [17], -0.859 (inactive); in assay [18], -0.309; in assay [19], 0.872. Also, the z-score in [20] is -0.0723 (inactive). In [2], this compound gave a composite z-score of -0.0587.

Take `COc1ccc(C#Cc2ccc3c(c2)[C@]2(C(=O)N3)[C@H](C(=O)Nc3nc4ccccc4s3)[C@H]3C(=O)O[C@H](c4ccccc4)[C@H](c4ccccc4)N3[C@@H]2c2ccccc2OCCO)cc1`: the z-score was 2.86 (inactive) in [1]; 2.32 (inactive) in assay [3]; 2.07 (inactive) in assay [4]; -0.279 (inactive) in [5]; -0.442 (inactive) in assay [6]; 0.81 in assay [7]. The z-score was 1.91 (inactive) in assay [8]; -0.0532 (inactive) in [9]; 0.268 in assay [10]; 0.609 in assay [11]; 1.61 in [12]; 0.211 in assay [13]. The z-score was -0.708 in assay [14]; -0.451 in assay [15]; -2.79 in assay [16]; 3.69 (inactive) in [17]; -1.03 in assay [18]; -1.27 in assay [19]. Moreover, the z-score in [20] is -0.801 (inactive). Besides, the composite z-score in assay [2] is -0.118.

For the compound `CC(C)OC(=O)CC(=O)CC(O)c1ccc([N+](=O)[O-])cc1` (stereo not given), the z-score in [1] was -0.314 (inactive); in [3], 1.92 (inactive); in assay [4], 0.586 (inactive); in assay [5], 0.0451 (inactive); in [6], 0.438 (inactive); in assay [7] it was -0.243. Also, the z-score in [8] was 0.0696 (inactive); in assay [9], 0.66 (inactive); in assay [10], 0.39; in assay [11], 1.78; in assay [12] it was -0.228; in [13], 0.714. The z-score in assay [14] is 0.772; in assay [15], 0.159; in [16], 0.775; in assay [17] it was 0.377 (inactive); in assay [18] it was -0.121; in assay [19] it was -0.359. Moreover, the z-score in assay [20] was -0.741 (inactive). The compound further returned a composite z-score in assay [2] of 0.0509.

Take `CN(C)CCCCNC(=O)[C@H]1C[C@H]2C(=O)N[C@@H](CCCC[N+](C)(C)C)C(=O)N2[C@H]1c1ccc(O)cc1`: the z-score in assay [1] is 1.67 (inactive); in assay [3] it was 1.32 (inactive); in assay [4], -0.539 (inactive); in [5], -0.27 (inactive); in [6] it was -1.63 (inactive); in [7], 0.0054. Besides, the z-score is 0.622 (inactive) in assay [8]; 0.319 (inactive) in assay [9]; 1.31 in assay [10]; -0.0568 in assay [11]; 0.29 in [12]; -0.172 in assay [13]. Moreover, the z-score in assay [14] was -0.178; in [15], 0.733; in assay [16], -0.445; in assay [17], -0.763 (inactive); in [18], -0.101; in assay [19] it was -0.203. Further, in assay [20], the z-score was 0.625 (inactive). Further, in [2], the composite z-score is -0.2.

In the case of `CC(CO)N1C(=O)[C@@H]2[C@H]3C(=O)OCC=C[C@H]3OC23C=CCN(c2ccc(Cl)cc2)C(=O)[C@@H]13` (stereo not given in full), the z-score in assay [1] is 0.458 (inactive); in [3], -0.499 (inactive); in assay [4], -0.219 (inactive); in assay [5], 0.639 (inactive); in [6] it was 0.0119 (inactive); in assay [7], -0.172. Moreover, the z-score in [8] was 0.8 (inactive); in assay [9], 0.28 (inactive); in assay [10] it was 1.34; in assay [11], 0.0473; in assay [12], 0.311; in assay [13] it was 0.336. In addition, the z-score in [14] is 0.829; in assay [15] it was -0.485; in assay [16], -0.321; in assay [17], -0.574 (inactive); in assay [18], -0.818; in assay [19], 0.0977. In assay [20], the z-score was 0.957 (inactive). The compound also registered a composite z-score in assay [2] of -0.283.
